# Reference: publication PMC7862700, “An all-to-all approach to the identification of sequence-specific readers for epigenetic DNA modifications on cytosine”
# Assays:
# Assay in all cases: DAPPL (digital affinity profiling via proximity ligation, sequencing); 10 mM Tris-HCl pH 7.5, 50 mM NaCl, 1 mM DTT, 4% glycerol, room temperature, 30 min; GST-TFs on glutathione beads, 16-mer random dsDNA library, 0.1% formaldehyde crosslink after washing; high values mean tight binding
# FLI1 = target: T1, FLI1 (Homo sapiens, UniProt Q01543 1-452); details: protein: recombinant; tags: N-terminal GST; dsDNA, one strand shown
# T1 sequence: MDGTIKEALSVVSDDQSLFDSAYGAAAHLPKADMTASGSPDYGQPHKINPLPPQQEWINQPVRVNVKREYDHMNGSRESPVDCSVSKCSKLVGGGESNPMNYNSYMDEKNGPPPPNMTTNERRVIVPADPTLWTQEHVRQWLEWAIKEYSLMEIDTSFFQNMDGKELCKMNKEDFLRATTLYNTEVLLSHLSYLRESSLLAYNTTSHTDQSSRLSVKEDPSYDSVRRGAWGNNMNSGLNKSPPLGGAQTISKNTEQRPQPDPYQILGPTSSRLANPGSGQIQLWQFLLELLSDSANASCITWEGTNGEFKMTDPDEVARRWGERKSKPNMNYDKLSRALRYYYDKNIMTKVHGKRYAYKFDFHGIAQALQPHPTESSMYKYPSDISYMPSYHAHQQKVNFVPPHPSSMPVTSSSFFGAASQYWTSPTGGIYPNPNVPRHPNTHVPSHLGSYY
# Outline: (§1)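 A tag-only sample was pooled with DNA-barcoded human transcription factors that had been expressed in yeast as GST fusions and captured on glutathione beads. The pools were incubated for 30 min at room temperature with 200 nmole of a random double-stranded 16-mer DNA library in Tris/NaCl/DTT/glycerol buffer, then washed, crosslinked with 0.1% formaldehyde, proximity-ligated (BsaI/T4 ligase, 1 h, 37 °C), PCR-amplified and sequenced on an Illumina NextSeq500. Binding signal is each hexamer's read frequency for a factor divided by its frequency for the tag-only sample.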
# ELK1 = target: T2, ELK1 (Homo sapiens, UniProt P19419 1-428); details: protein: recombinant; tags: N-terminal GST; dsDNA, one strand shown
# T2 sequence: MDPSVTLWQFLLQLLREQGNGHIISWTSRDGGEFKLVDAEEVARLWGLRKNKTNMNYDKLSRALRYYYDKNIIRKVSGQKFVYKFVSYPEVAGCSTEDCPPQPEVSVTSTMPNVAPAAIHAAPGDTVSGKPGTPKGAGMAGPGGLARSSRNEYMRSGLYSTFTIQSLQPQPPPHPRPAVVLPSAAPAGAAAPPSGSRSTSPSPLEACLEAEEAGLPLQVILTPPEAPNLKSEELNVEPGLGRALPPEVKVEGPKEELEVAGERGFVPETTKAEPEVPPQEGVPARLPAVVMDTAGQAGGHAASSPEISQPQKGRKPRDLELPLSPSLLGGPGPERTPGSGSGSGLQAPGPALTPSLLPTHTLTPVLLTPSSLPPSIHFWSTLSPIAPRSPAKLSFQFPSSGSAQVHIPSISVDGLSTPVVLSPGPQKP
# Outline: as §1
# GABPA = target: T3, GABPA (Homo sapiens, UniProt Q06546 1-454); details: protein: recombinant; tags: N-terminal GST; dsDNA, one strand shown
# T3 sequence: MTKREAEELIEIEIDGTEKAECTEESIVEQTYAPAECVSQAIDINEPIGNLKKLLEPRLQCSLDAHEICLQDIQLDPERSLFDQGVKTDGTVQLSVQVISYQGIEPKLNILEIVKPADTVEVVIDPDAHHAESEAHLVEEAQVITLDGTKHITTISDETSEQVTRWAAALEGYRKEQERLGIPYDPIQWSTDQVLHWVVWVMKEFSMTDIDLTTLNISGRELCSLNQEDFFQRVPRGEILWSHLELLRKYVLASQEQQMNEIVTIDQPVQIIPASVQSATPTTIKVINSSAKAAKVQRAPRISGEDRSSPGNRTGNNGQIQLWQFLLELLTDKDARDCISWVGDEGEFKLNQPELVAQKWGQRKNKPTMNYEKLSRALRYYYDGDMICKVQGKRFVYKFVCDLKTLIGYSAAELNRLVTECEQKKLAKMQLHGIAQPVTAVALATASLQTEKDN
# Outline: as §1
# ERG = target: T4, ERG (Homo sapiens, UniProt P11308 1-479); details: protein: recombinant; tags: N-terminal GST; dsDNA, one strand shown
# T4 sequence: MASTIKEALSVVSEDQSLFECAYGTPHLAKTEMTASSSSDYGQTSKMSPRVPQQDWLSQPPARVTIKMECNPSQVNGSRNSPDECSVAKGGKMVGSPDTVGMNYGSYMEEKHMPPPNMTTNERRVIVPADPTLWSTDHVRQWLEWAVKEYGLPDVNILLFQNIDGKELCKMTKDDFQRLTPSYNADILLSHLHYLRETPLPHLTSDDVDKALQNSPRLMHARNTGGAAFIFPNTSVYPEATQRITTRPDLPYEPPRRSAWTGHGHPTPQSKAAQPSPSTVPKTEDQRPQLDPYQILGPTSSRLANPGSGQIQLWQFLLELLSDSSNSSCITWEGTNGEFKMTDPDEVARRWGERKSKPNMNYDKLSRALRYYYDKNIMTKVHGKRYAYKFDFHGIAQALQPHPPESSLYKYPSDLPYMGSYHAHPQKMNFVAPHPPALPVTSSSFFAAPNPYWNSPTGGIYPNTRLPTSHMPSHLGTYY
# Outline: as §1
# ELF1 = ELF1 (Homo sapiens, UniProt P32519 1-619); details: protein: recombinant; tags: N-terminal GST; dsDNA, one strand shown
# Outline: as §1
# EHF = target: T5, EHF (Homo sapiens, UniProt Q9NZC4 1-300); details: protein: recombinant; tags: N-terminal GST; dsDNA, one strand shown
# T5 sequence: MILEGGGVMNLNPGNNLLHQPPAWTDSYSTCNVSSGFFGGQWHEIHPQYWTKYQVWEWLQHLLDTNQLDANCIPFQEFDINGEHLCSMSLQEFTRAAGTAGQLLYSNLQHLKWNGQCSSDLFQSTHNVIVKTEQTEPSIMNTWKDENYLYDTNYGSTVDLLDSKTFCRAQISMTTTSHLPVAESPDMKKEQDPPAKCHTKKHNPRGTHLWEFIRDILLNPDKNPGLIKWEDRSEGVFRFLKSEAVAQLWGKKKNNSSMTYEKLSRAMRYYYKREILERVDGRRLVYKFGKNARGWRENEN
# Outline: as §1
# SPI1 = SPI1 (Homo sapiens, UniProt P17947 1-270); details: protein: recombinant; tags: N-terminal GST; dsDNA, one strand shown
# Outline: as §1
# SPIB = SPIB (Homo sapiens, UniProt Q01892 1-262); details: protein: recombinant; tags: N-terminal GST; dsDNA, one strand shown
# Outline: as §1
# ELK3 = target: T6, ELK3 (Homo sapiens, UniProt P41970 1-407); details: protein: recombinant; tags: N-terminal GST; dsDNA, one strand shown
# T6 sequence: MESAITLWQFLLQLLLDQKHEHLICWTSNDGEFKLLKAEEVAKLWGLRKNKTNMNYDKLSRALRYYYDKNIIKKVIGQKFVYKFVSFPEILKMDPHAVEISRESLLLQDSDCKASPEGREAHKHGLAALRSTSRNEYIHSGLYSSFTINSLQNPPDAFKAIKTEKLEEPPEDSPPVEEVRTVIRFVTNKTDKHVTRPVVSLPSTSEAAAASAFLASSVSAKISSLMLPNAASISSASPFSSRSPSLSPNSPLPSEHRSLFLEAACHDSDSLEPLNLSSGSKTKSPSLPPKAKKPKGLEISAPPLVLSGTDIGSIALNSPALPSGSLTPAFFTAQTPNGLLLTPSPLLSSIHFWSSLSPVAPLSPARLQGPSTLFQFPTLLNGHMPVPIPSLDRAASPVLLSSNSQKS
# Outline: as §1
# FEV = target: T7, FEV (Homo sapiens, UniProt Q99581 1-238); details: protein: recombinant; tags: N-terminal GST; dsDNA, one strand shown
# T7 sequence: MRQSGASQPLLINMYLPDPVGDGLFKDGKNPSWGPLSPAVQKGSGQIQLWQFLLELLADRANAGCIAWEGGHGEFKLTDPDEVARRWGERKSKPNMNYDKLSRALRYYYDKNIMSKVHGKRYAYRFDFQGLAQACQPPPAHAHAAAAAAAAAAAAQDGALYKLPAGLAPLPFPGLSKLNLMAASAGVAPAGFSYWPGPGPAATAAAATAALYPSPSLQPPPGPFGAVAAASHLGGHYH
# Outline: as §1
# ETV5 = ETV5 (Homo sapiens, UniProt P41161 1-510); details: protein: recombinant; tags: N-terminal GST; dsDNA, one strand shown
# Outline: as §1
# HSF1 = HSF1 (Homo sapiens, UniProt Q00613 1-529); details: protein: recombinant; tags: N-terminal GST; chain copies: 3; dsDNA, one strand shown
# Outline: as §1
# SPIC = target: T8, SPIC (Homo sapiens, UniProt Q8N5J4 1-248); details: protein: recombinant; tags: N-terminal GST; dsDNA, one strand shown
# T8 sequence: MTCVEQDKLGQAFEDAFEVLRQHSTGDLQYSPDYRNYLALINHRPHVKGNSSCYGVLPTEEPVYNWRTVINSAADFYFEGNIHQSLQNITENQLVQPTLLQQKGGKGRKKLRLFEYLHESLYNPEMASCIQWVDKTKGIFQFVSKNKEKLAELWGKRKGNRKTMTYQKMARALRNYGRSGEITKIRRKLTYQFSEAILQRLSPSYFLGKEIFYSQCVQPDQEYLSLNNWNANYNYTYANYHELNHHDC
# Outline: as §1
# ELF4 = ELF4 (Homo sapiens, UniProt Q99607 1-663); details: protein: recombinant; tags: N-terminal GST; dsDNA, one strand shown
# Outline: as §1
# ELK4 = target: T9, ELK4 (Homo sapiens, UniProt P28324-2 1-405); details: protein: recombinant; tags: N-terminal GST; dsDNA, one strand shown
# T9 sequence: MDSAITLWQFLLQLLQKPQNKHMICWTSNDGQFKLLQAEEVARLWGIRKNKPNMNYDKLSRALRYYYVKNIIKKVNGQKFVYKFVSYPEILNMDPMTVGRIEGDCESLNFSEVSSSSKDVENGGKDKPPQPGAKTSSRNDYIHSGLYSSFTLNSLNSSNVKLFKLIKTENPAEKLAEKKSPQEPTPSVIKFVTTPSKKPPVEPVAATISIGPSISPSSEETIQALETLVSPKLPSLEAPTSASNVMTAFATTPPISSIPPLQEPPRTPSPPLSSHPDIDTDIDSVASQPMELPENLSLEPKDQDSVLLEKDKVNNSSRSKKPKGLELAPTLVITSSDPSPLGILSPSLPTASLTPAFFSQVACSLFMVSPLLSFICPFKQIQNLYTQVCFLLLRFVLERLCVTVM
# Outline: as §1
# ETV2 = target: T10, ETV2 (Homo sapiens, UniProt O00321 1-342); details: protein: recombinant; tags: N-terminal GST; dsDNA, one strand shown
# T10 sequence: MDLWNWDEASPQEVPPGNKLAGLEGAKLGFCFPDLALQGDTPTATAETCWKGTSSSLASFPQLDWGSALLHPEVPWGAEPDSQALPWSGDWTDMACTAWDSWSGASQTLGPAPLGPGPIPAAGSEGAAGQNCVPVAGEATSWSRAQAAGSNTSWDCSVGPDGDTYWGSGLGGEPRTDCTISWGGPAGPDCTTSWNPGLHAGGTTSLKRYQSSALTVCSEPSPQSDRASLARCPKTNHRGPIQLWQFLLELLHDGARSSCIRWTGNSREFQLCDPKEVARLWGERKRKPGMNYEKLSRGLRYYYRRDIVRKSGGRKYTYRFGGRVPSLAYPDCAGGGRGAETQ
# Outline: as §1
# ELF3 = target: T11, ELF3 (Homo sapiens, UniProt P78545 1-371); details: protein: recombinant; tags: N-terminal GST; dsDNA, one strand shown
# T11 sequence: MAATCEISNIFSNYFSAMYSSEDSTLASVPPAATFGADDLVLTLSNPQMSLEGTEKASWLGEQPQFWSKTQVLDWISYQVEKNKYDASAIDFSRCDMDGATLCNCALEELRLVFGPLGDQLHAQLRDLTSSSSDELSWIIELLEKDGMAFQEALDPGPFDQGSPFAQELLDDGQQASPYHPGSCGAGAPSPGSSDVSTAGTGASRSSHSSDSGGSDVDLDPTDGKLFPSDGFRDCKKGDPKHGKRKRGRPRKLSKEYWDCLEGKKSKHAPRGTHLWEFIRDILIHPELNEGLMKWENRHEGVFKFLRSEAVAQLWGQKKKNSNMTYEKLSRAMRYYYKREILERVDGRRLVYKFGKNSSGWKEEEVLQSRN
# Outline: as §1
# CRX = CRX (Homo sapiens, UniProt O43186 1-299); details: protein: recombinant; tags: N-terminal GST; dsDNA, one strand shown
# Outline: as §1
# ETV1 = ETV1 (Homo sapiens, UniProt P50549 1-477); details: protein: recombinant; tags: N-terminal GST; dsDNA, one strand shown
# Outline: as §1
# Chain of ELF4 (Q99607 whole entry): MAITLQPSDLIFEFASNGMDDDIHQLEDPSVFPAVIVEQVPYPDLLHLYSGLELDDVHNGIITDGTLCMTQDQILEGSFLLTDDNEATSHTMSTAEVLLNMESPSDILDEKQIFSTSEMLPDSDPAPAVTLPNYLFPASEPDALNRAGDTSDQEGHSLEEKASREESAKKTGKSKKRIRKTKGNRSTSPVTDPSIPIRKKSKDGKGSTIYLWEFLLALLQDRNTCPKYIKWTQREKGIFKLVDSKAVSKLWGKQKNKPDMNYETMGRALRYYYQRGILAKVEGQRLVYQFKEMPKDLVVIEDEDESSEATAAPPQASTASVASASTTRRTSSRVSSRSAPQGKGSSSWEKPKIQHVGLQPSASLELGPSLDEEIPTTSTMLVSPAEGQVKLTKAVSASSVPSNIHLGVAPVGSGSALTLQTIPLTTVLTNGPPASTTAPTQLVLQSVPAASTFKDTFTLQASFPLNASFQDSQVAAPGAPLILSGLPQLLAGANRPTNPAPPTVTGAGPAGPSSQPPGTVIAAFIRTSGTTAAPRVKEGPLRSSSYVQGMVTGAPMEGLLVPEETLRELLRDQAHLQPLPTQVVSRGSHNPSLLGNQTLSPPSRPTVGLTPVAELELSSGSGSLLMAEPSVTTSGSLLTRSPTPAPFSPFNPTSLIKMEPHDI
# Chain of ELF1 (P32519 whole entry): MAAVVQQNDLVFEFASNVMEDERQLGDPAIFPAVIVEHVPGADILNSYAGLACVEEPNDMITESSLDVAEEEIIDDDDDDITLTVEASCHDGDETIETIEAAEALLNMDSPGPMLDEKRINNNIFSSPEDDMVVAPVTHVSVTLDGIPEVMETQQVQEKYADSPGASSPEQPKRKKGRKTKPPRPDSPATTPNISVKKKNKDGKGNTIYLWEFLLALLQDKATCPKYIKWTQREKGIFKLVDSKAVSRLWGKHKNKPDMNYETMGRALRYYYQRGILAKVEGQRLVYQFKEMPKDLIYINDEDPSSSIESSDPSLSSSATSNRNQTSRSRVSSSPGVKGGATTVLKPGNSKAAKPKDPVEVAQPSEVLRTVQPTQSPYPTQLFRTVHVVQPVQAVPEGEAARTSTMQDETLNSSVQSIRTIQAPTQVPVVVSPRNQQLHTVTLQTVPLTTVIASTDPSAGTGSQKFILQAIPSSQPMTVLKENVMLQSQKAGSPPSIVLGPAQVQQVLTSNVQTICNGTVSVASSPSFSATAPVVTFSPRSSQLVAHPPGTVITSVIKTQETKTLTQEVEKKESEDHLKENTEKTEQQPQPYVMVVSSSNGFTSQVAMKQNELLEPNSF
# Chain of ETV5 (P41161 whole entry): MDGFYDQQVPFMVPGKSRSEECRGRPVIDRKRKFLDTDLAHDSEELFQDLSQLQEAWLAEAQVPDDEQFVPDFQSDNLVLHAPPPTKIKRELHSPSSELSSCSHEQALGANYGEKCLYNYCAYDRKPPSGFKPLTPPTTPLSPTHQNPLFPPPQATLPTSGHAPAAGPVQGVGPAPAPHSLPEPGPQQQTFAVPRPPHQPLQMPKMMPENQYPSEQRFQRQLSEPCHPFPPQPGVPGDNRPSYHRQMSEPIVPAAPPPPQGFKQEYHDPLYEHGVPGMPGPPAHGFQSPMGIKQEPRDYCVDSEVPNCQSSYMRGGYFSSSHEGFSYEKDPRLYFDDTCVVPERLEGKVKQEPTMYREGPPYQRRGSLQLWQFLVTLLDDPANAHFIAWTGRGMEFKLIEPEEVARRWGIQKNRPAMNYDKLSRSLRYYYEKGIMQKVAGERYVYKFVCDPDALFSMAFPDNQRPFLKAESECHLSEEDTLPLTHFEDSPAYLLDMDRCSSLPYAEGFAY
# Chain of SPIB (Q01892 whole entry): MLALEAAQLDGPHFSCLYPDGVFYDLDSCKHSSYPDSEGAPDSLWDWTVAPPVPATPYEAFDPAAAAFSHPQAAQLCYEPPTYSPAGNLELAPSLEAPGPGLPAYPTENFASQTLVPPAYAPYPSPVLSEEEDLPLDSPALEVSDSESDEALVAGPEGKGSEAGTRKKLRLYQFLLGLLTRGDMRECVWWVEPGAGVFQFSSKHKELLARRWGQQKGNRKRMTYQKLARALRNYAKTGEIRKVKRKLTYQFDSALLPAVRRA
# Chain of CRX (O43186 whole entry): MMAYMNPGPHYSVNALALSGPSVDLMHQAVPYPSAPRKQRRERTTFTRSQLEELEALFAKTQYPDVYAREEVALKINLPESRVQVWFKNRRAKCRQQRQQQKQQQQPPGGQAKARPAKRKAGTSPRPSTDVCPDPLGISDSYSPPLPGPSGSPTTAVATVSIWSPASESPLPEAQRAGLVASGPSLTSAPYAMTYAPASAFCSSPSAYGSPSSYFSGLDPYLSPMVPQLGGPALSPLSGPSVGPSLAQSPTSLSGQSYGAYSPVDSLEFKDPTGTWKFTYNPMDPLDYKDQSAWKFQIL
# Chain of HSF1 (Q00613 whole entry): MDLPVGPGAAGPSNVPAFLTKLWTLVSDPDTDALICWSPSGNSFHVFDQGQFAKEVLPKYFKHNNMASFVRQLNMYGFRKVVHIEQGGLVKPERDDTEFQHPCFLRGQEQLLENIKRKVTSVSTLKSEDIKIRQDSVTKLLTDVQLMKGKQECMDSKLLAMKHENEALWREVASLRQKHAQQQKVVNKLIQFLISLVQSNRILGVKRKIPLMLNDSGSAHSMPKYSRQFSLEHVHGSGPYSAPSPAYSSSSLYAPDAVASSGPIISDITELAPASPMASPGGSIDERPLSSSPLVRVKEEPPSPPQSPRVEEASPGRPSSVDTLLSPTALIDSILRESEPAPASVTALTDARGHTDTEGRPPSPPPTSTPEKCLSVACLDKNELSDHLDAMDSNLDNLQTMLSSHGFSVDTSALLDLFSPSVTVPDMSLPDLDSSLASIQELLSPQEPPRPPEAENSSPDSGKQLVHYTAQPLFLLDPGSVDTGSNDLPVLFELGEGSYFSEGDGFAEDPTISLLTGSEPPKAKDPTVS
# Chain of ETV1 (P50549 whole entry): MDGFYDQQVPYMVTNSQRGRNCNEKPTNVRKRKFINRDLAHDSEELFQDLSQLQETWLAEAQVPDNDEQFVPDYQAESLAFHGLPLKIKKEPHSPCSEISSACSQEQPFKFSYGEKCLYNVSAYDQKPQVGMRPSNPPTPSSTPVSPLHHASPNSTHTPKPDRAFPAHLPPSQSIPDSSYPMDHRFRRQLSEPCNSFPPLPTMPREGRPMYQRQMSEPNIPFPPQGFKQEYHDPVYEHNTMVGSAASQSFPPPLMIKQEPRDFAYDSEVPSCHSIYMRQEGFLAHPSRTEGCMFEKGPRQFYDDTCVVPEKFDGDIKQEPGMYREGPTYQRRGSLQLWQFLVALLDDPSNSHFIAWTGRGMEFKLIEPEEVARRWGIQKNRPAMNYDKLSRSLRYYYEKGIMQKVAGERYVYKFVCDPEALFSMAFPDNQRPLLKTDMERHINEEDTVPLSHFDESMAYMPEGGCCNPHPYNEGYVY
sequence,measurement,setting,value
TAAACC,binding signal,FLI1,"1.27 fold enrichment (6-mer frequency, TF over GST control)"
same,binding signal,ELK1,"1.22 fold enrichment (6-mer frequency, TF over GST control)"
same,binding signal,GABPA,"1.22 fold enrichment (6-mer frequency, TF over GST control)"
same,binding signal,ERG,"1.21 fold enrichment (6-mer frequency, TF over GST control)"
same,binding signal,ELF1,"1.26 fold enrichment (6-mer frequency, TF over GST control)"
same,binding signal,EHF,"1.17 fold enrichment (6-mer frequency, TF over GST control)"
same,binding signal,SPI1,"1.19 fold enrichment (6-mer frequency, TF over GST control)"
same,binding signal,SPIB,"1.31 fold enrichment (6-mer frequency, TF over GST control)"
same,binding signal,ELK3,"1.25 fold enrichment (6-mer frequency, TF over GST control)"
same,binding signal,FEV,"1.29 fold enrichment (6-mer frequency, TF over GST control)"
same,binding signal,ETV5,"1.23 fold enrichment (6-mer frequency, TF over GST control)"
same,binding signal,HSF1,"1.46 fold enrichment (6-mer frequency, TF over GST control)"
same,binding signal,SPIC,"1.13 fold enrichment (6-mer frequency, TF over GST control)"
same,binding signal,ELF4,"1.19 fold enrichment (6-mer frequency, TF over GST control)"
same,binding signal,ELK4,"1.32 fold enrichment (6-mer frequency, TF over GST control)"
same,binding signal,ETV2,"1.27 fold enrichment (6-mer frequency, TF over GST control)"
same,binding signal,ELF3,"1.35 fold enrichment (6-mer frequency, TF over GST control)"
same,binding signal,CRX,"2.11 fold enrichment (6-mer frequency, TF over GST control)"
same,binding signal,ETV1,"1.23 fold enrichment (6-mer frequency, TF over GST control)"
